Data: PubChem BioAssay AID602143 (Vanderbilt Specialized Chemistry Center, 2011)
A number with no mark means an inactive call. Activity calls are given as the source filed them. Rule as the data show it: active = remaining activity below about 50%; inactive = the rest.

Target: Phospholipase D2 (Homo sapiens) (UniProt O14939)
Assay: cellular phospholipase D2 activity inhibition – cell-based, HEK293, single concentration (AID 602143);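 also: tested at 200 nM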
Settings: HEK293 cellular PLD2 activity, percent of control; hits give low values

Phospholipase D2 (Homo sapiens), sequence (O14939 whole entry, looked up): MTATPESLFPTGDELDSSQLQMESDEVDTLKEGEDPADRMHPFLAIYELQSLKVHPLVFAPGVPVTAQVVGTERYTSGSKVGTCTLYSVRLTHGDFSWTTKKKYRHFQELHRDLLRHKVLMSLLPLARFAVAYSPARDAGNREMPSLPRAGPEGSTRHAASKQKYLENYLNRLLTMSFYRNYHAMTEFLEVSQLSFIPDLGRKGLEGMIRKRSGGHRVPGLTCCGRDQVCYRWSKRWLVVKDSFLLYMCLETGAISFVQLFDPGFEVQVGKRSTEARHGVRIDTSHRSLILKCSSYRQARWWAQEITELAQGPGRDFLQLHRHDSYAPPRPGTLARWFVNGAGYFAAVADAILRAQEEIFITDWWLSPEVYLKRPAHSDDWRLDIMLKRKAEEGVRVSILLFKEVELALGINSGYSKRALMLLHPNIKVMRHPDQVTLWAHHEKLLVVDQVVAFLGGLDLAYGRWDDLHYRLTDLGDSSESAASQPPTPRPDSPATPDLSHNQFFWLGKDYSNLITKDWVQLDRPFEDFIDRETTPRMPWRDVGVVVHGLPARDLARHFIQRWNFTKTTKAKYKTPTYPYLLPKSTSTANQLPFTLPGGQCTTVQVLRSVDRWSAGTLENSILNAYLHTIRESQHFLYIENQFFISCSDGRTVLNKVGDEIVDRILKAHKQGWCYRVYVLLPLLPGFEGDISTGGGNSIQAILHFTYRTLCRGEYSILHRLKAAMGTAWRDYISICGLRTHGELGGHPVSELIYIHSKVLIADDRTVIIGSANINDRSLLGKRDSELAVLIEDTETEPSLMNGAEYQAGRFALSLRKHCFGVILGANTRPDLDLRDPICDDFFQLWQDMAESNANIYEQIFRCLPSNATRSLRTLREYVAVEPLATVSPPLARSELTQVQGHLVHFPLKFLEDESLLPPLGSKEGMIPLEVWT
Phospholipase D2 (Homo sapiens), sequence (O14939 whole entry, looked up): as above

Compound	remaining activity
C[C@@H](CN1CCC(c2nc3ccccc3[nH]2)CC1)NC(=O)C1CC1c1ccccc1 (stereo partly specified)	90.3%
O=c1[nH]c2ccccc2n1C1CCN(CCNS(=O)(=O)c2ccc(OC(F)(F)F)cc2)CC1	81%
CCCS(=O)(=O)NCCN1CCC(n2c(=O)[nH]c3ccccc32)CC1	64.7%
Nc1cccc(Cl)c1C(=O)NCCN1CCC(n2c(=O)[nH]c3ccccc32)CC1	59.2%
O=C(NCCN1CCC(C(=O)NCCCN2CCOCC2)CC1)c1ccc2ccccc2c1	125%
O=C(c1ccc(Cl)cc1)N1CCC(n2c(=O)[nH]c3cc(Cl)ccc32)CC1	60.2%
C[C@@H](CN1CCC(n2c(=O)[nH]c3cc(I)ccc32)CC1)NC(=O)c1ccc(Cl)cc1	72.7%
COc1cccc(N2CCN(CCNC(=O)c3ccc(C)cc3)CC2)c1	97.6%
C[C@@H](CN1CCC(n2c(=O)[nH]c3ccc(F)cc32)CC1)NC(=O)c1ccc(F)c(F)c1	52.6%
O=C(NCCN1CCN(c2ncccn2)CC1)c1ccc(F)cc1	92.2%
O=C(NCCN1CCC2(CC1)CNc1ccccc12)c1ccc2ccccc2c1	61.8%
O=C(CCc1ccc(F)cc1)NCCN1CCC(n2c(=O)[nH]c3ccccc32)CC1	93.5%
CCOC(=O)CNC(=O)NCCN1CCC(n2c(=O)[nH]c3ccccc32)CC1	121%
Cc1ccccc1NC(=S)NCCN1CCC(n2c(=O)[nH]c3ccccc32)CC1	145%
CCNC(=S)NCCN1CCC(n2c(=O)[nH]c3ccccc32)CC1	78.2%
O=C(NCCN1CCN(c2ccccn2)CC1)c1ccc(C(F)(F)F)cc1	117%
COc1ccc2c(c1)c(CC(=O)NCCN1CCC(n3c(=O)[nH]c4ccccc43)CC1)c(C)n2C(=O)c1ccc(Cl)cc1	73.8%
O=C(NCCN1CCC(n2c(=O)[nH]c3ccccc32)CC1)c1cccc2cccnc12	74.2%
C[C@@H](CN1CCC(n2c(=O)[nH]c3ccccc32)CC1)NC(=O)c1cc2ccccc2s1	38.6% (active)
CC(C)C(=O)N[C@@H](C)CN1CCC(n2c(=O)[nH]c3ccccc32)CC1	106%
O=C(NCCN1CCC(n2c(=O)[nH]c3ccccc32)CC1)c1ccc2c(ccc3ccc4ccccc4c32)c1	96.7%
O=C1c2ccccc2C(=O)N1CCCN1CCC(n2c(=O)[nH]c3ccccc32)CC1	97.3%
CC(C(=O)NCCN1CCN(c2ccncc2)CC1)(c1ccccc1)c1ccccc1	110%
CN(CCN1CCC(n2c(=O)[nH]c3ccccc32)CC1)C(=O)c1ccc2ccccc2c1	101%
C[C@@H](CN1CCC(n2nnc3cc(C(F)(F)F)ccc32)CC1)NC(=O)c1cnc2ccccc2c1	86.9%
C=CCCCCCCCCC(=O)NCCN1CCC(n2c(=O)[nH]c3ccccc32)CC1	65.3%
